Shn3 3UTR inh: Schnurri-3 reporter inhibition in Clone20 osteoblasts; Clone20 osteoblast Shn3 3'UTR firefly luciferase, 24 h; inhibition, % at 12.5 µM; 0.52% of 360,000 active; AID 588674;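 active = mean inhibition of at least 75% with every replicate also reaching 75%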;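 note: 0% = median of neutral control wells and 100% = pilot-screen positive control compound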
Jurkat NFkB inh: lowers PMA/ionomycin-induced NF-kB signal in Jurkat cells; 0.53% of 330,000 active; inhibition, % at 4 µM; AID 435003; PMA/ionomycin-induced NF-kB luciferase reporter, luminescence; in the data active = inhibition above about 50%
Beta cell apopt: beta cell apoptosis inhibition; protection from apoptosis, % (concentration not given with the values); 0.8% of 300,000 active; INS-1E cytokine-induced death, ATP luminescence, 48 h; percent of positive-control rescue, neutral wells zero;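 active = Every replicate reaches about 75%, or at least half do and their mean reaches it too, limit read from the data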;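 note: 0% = cytokine-treated negative control wells and 100% = positive control rescue; higher means more ATP so stronger rescue from cytokine killing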
697 NFkB inh: lowers PMA/ionomycin-induced NF-kB signal in 697 B cells | 697 B-cell NF-kB luciferase reporter, 16 h | inhibition, % at 4 µM | 0.33% of 330,000 active; in the data active = inhibition above about 35%
Calb FLC: affects C. albicans growth with fluconazole | C. albicans CaCi-2 (fluconazole-resistant clinical isolate) + fluconazole, Alamar Blue growth, 48 h | growth inhibition, % (concentration not given with the values) | 0.57% of 300,000 active | AID 1979;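 active = growth inhibition above about 58% in most replicates, limit read from the data, passing the limit was not always enough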;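 note: all wells also contain fluconazole at 8 µg/ml as a sub-toxic cotreatment; 0% = median of DMSO wells and 100% = median of geldanamycin control wells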
Jurkat NFkB conf: inhibitors of the PMA/ionomycin-induced NF-kB reporter in Jurkat cells, retest | shares compounds with Jurkat NFkB inh | Jurkat NF-kB luciferase, 16 h | inhibition, % at 4 µM | 27% of 2,700 active | AID 435020;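 active = inhibition reaching about 45% at 4 µM in either replicate, limit read from the data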;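 note: plate controls were PMA/ionomycin stimulated DMSO wells for no effect and unstimulated DMSO wells for full effect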
The depositor's hits bear a star; ? = inconclusive; . = no result shown. An excerpt weighted towards active compounds, which were near 2% of everything screened.

SMILES | Shn3 3UTR inh | Jurkat NFkB inh | Beta cell apopt | 697 NFkB inh | Calb FLC | Jurkat NFkB conf
COc1ccc(N(C(=O)CCl)C(C(=O)NC2CCCCC2)c2cccnc2)cc1 (stereo unspecified) | 9 | 15 | -14 | -58 | -17 | .
CCOC(=O)c1sc(NC(=O)c2ccccc2)cc1C | -23 | -163 | 11 | -119 | 4 | -91
CCOC(=O)N1CCN(c2ccc([N+](=O)[O-])cc2)CC1 | -13 | 13 | 3 | -18 | -20 | .
COc1ccc(N2CCc3c(C)nc4c(OC)cccc4c32)cc1 | 41 | 64* | 49 | -124 | -21 | 31
O=C(Nc1cccc([N+](=O)[O-])c1)c1ccc([N+](=O)[O-])o1 | 44 | . | . | . | . | .
O=C(/C=C/c1ccco1)Nc1ccc2c(c1)OCCO2 | -4 | -160 | -7 | -208 | 9 | -58
CCN1C(=O)C(CC(=O)Nc2ccc(F)cc2)N(Cc2ccc3c(c2)OCO3)C1=S (stereo unspecified) | -3 | 8 | 1 | 10 | -6 | .
CCOc1ccc(Oc2ccc(NS(=O)(=O)c3cc(C(=O)O)ccc3Cl)cc2)cc1 | -9 | -6 | -3 | 12 | . | .
CCN(CC(=O)Nc1ccc(NC(C)=O)cc1)C(=O)c1ccccc1SCc1c(C)noc1C | -33 | 9 | -2 | 9 | -2 | .
COc1cc(OC)c(C2=NOC(C(=O)NCc3cccs3)C2)cc1Cl (stereo unspecified) | 22 | 54* | 15 | -16 | 10 | 22
O=C(Nc1c2c(nn1-c1ccc(F)cc1)CS(=O)C2)c1ccc2c(c1)OCO2 (stereo unspecified) | -7 | 2 | 6 | -7 | -6 | .
COc1ccc(OC)c(CCNC(=O)Cn2nc(C)c3c(C)n(-c4ccc(C)cc4)nc3c2=O)c1 | 59 | 56* | 17 | 14 | 6 | 66*
COc1cc(/C=C/C=C2/CC/C(=C/C=C/c3ccc(O)c(OC)c3)C2=O)ccc1O | 9 | . | . | . | . | .
S=C(Nc1cccc2ccccc12)NC1CCCCC1 | -5 | -40 | 0 | -35 | 12 | .
Cc1cc(C(=O)Nc2cccc(C(=O)O)c2)oc1C | 61 | 56* | 0 | -6 | -9 | 5
C/C(=C\c1ccc(F)cc1)C(=O)c1c(C)cc(C)[nH]c1=O | 8 | -1 | . | 12 | -1 | .
O=C(Nc1ccc(S(=O)(=O)N2CCCC2)cc1)c1ccc(CN2CCOCC2)cc1 | 10 | 35 | -6 | -20 | -7 | .
O=C(Nc1cccc2ccccc12)OC1C=CS(=O)(=O)C1 (stereo unspecified) | 12 | 90* | 3 | -45 | 0 | 65*
COCCOC(=O)c1[nH]c2c(c1C)C(=O)CC(c1cc(OC)ccc1OC)C2 (stereo unspecified) | 18 | 38 | 7 | 17 | 2 | .
O=C(COC(=O)c1cccc(S(=O)(=O)N2CCCC2)c1)Nc1ccccc1 | -13 | -9 | . | 10 | 32 | .
Cc1ccc(C(=O)c2sc(Nc3ccccc3)c(C#N)c2N)cc1 | 26 | 6 | 4 | -8 | ? | .
CC(=O)O[C@H]1C(=O)[C@]2(C)[C@H]([C@H](OC(=O)c3ccccc3)[C@]3(O)C[C@H](OC(=O)[C@H](O)[C@@H](NC(=O)c4ccccc4)c4ccccc4)C(C)=C1C3(C)C)[C@]1(OC(C)=O)CO[C@@H]1C[C@@H]2O | 40 | 71* | 17 | -18 | . | 65*
COc1ccc(NC(=O)CON=CC(=O)Nc2ccc(C)cc2)c(OC)c1 | 13 | 13 | 0 | 7 | . | .
Cc1nnsc1C(=O)NC1CCCc2c1cnn2-c1ccccc1F (stereo unspecified) | 39 | 9 | 45 | -20 | -2 | .
Cc1c(OCC(=O)NCCN2CCOCC2)ccc2c(-c3ccccc3)cc(=O)oc12 | 9 | -2 | -1 | 21 | 3 | .
SMILES | Shn3 3UTR inh | Jurkat NFkB inh | Beta cell apopt | 697 NFkB inh | Calb FLC | Jurkat NFkB conf
CCOc1ccc(Br)cc1/C(C)=N\NC1=NCCN1 | 77 | 70* | 28 | -28 | -15 | 26
Cc1ccc(N/C=C/c2onc(C)c2[N+](=O)[O-])cc1 | -127 | -221 | 7 | -243 | 0 | 8
COCc1nnc(NC(=O)c2ccc(S(=O)(=O)N3CCCc4ccccc43)cc2)o1 | 16 | 0 | 14 | 13 | 92* | .
O=C(O)c1cccc(NC2=C(Cl)C(=O)c3ccccc3C2=O)c1 | -51 | . | . | . | ? | .
CCOC(=O)c1sc(NNC(=O)c2ccc(C)cc2)nc1C | -5 | 0 | -4 | -9 | 5 | .
COC(=O)c1ccc(C)c(NS(=O)(=O)c2ccc3c(c2)OCCO3)c1 | 11 | 58* | 10 | 3 | -15 | 52*
COc1cc(C(=O)OCCc2cc3ccccc3c(=O)o2)cc(OC)c1OC | -3 | 58* | 9 | -73 | . | 58*
c1ccc(CN2CCN(c3ncnc4c3[nH]c3ccccc34)CC2)cc1 | 85 | 22 | 65 | -25 | 14 | .
COc1cc(NCCCCCCCN)c2ncccc2c1 | 3 | 93* | 13 | -44 | -8 | 60*
CCCn1c(N)c(C(=O)COC(=O)COc2ccc(Cl)c(C)c2)c(=O)n(C)c1=O | -16 | 11 | . | 16 | . | .
Cc1nnc(NC(=O)C2CC(=O)N(C(C)c3ccccc3)C2)s1 (stereo unspecified) | 10 | 7 | -2 | 6 | 3 | .
O=C(CN1C(=O)/C(=C/c2ccccc2)SC1=S)NNC(=O)c1ccccc1O | -1 | 11 | 5 | 3 | 84* | .
CCN(CC)S(=O)(=O)c1cc(NC(=O)CCNC(=O)c2ccco2)ccc1C | -6 | 1 | -1 | -29 | 1 | .
Cc1ccc(C2(C(F)(F)F)NC(=O)N3CCCN=C3S2)cc1 (stereo unspecified) | -1 | 52* | 2 | 2 | -9 | 6
CCOc1ccc(N=C(C)C2=C(O)c3ccccc3C2=O)cc1 | -56 | -103 | -4 | -158 | 2 | .
COP(=O)(OC)c1ccc(NCc2cc(O)ccc2O)cc1 | -6 | . | . | . | . | .
FC(F)(F)c1nnc2c(Sc3ccc(Cl)cc3)nc3ccccc3n12 | 8 | 74* | 3 | 8 | -12 | 5
Cc1ccc(C(=O)/C=C/Nc2ccccc2C(N)=O)cc1 | -10 | -71 | 17 | -189 | 2 | .
Cn1c(N)c(C(=O)COC(=O)Cc2ccc(F)cc2)c(=O)n(C)c1=O | 3 | 12 | . | 3 | . | .
CN(C)c1ccc(N=Nc2ccc(S(N)(=O)=O)cc2)cc1 | -88 | -154 | -1 | -156 | -6 | -79
Cc1ccc(/C=N/NC(=O)c2cc(-c3cccnc3)nc3ccccc23)cc1 | 18 | 63* | 19 | -15 | 13 | 12
CCSc1nc2ccccc2n1C(=O)/C=C\c1ccc(OC)c(OC)c1 | -15 | 53* | 50 | -136 | 15 | 42
O=C(Nc1cccc2ccccc12)c1ccc([N+](=O)[O-])o1 | 36 | 25 | -11 | 7 | 86* | .
CCN1C=CC(=C2C(=O)c3ccccc3C2=O)C=C1 | ? | 54* | 21 | 5 | 2 | 45*
O=C1/C(=C/c2cccc([N+](=O)[O-])c2)CCc2ccccc21 | -1 | 4 | -2 | 2 | 8 | .
